# Records with an inconclusive call do not appear. Values without a mark were called inactive. The source made the active and inactive calls. Calls come from the whole dose curve; as a rule, active = well fitted curve in the direction sought with a large enough effect; inconclusive = small, poorly fitted or top-dose-only effect, or another doubt; inactive = no such curve, though single readings can be large or run the other way.
# Test system: NanoLuc luciferase (engineered Oplophorus gracilirostris luciferase)
# Assay: Confirmatory Nanoluciferase (NLuc) qHTS assay for identification of artifact compounds. For activity change, negative = inhibition: % of control where 0% means no effect.
# Settings: secreted NLuc in S16 cell medium, luminescence, 5 min; series mostly up to 39 µM; activity change, negative = inhibition: at the top concentration
# Source text: PI: Alexander Tropsha Ph.D. UNC Eshelman School of Pharmacy University of North Carolina, Chapel Hill, North Carolina Hits from high-throughput screening (HTS) of chemical libraries are often false positives due to their interference with the assay detection technology. In response to this problem, we generated the largest publicly available library of chemical liabilities and developed a free webtool to predict HTS artifacts, both of which are described herein. More specifically, we generated, curated, and integrated HTS datasets for thiol reactivity, redox activity, and luciferase (firefly and nano) activity. Using these curated datasets, we developed and validated several Quantitative Structure-Interference Relationship (QSIR) models to predict nuisance behavior. […] These models were employed for virtual profiling of the National Center for Advancing Translational Science's (NCATS) in-house library, and 256 compounds for each assay were selected for the experimental validation of nuisance behavior. The BA for these external predictions ranged from 58 to 78% for compounds within the applicability domains of the models. […] The models developed in this study, along with aggregation models previously developed by our group (SCAM Detective) were implemented in "Liability Predictor," an online tool which may be used as part of chemical library design or for triaging HTS hits. Both the models and the curated datasets are publicly available at https://liability.mml.unc.edu/.
# PROTOCOL TABLE SEQUENCE No. (e.g., 1, 2, 3, etc.); PARAMETER (e.g., Cells, Incubation, Reagent, etc.); VALUE; DESCRIPTION. 1; Reagent; 2 uL; Nanoluciferase media. 2; Compounds and control; 16 nL; Kalypsis pin tool (Wako USA) equipped with a 1536-well pin head. 3; Incubation; 15 min. 4; Reagent; 2 uL; Luciferase enzyme. 5; Incubation; 5 min. 6; Detection; Luminescence, ViewLux microplate reader. NOTES (numbers refer to Sequence numbers above) 1. Medium was collected from the culture flasks of NLuc-expressing S16 cells (80% confluent) prior to cell plating, filtered through a 0.22um filter, and frozen at -20C prior to use. Media was diluted (1:55) and 2 uL was dispensed into all wells of a 1536-well assay plate (solid-bottom white plate; Greiner Bio One, Monroe, NC). 2. A Wako Pin-tool (Wako Automation, Richmond, VA) was used to transfer 16 nL of compounds (consisting of 7-plates in qHTS format, final concentration range 18.3 nM to 114 uM) or control Cilnidipine (final concentration range 623 nM to 80 uM). 3. 15 min. incubation at room temperature protected from light. 4. 2 uL of NLuc substrate (1:100 in Nano-Glo luciferase buffer; Nano-Glo luminescence assay, Promega, Madison, WI) was dispensed for a final assay volume of 4 uL. 5. Plates were centrifuged (121xg, 15 seconds) and incubated for 5 minutes. 6. Samples were read for luminescence on a ViewLux CCD imager (PerkinElmer). Data were normalized to no-enzyme (0% activity) and no-inhibitor (DMSO; 100%) controls and the resulting percent inhibition data were fitted to a 4-parameter Hill equation using NCATS in-house software.
# Potency is the fitted concentration of half-maximal effect.
SMILES,"activity change, negative = inhibition",Potency
CC1=C[C@H]2[C@]3(O)C(C=C(CO)C[C@]2(O)C1=O)[C@@H]1C(C)(C)[C@]1(O)[C@H](O)[C@H]3C (some centres undefined),2.09%,
CC(=O)O[C@H]1[C@H]2[C@@H](OC(=O)Cc3ccccc3)[C@@H](C)C[C@]2(OC(C)=O)C(=O)/C(C)=C/[C@@H]2[C@H](CC[C@@]13CO3)C2(C)C,-1.77%,
COc1cccc2c1C(=O)c1c(O)c3c(c(O)c1C2=O)CC(O)(C(C)=O)CC3OC1CC(NCc2ccc(CNC3CC(OC4CC(O)(C(C)=O)Cc5c(O)c6c(c(O)c54)C(=O)c4c(OC)cccc4C6=O)OC(C)C3O)cc2)C(O)C(C)O1 (centres undefined),,15.4 µM (active)
CC(C)(O)[C@@H]1[C@H]2OC(=O)[C@@H]1[C@]1(O)C[C@H]3O[C@]34C(=O)O[C@H]2[C@]14C,4.49%,
C[C@@H]1C[C@@H]2[C@H]([C@H]3C=C(COC(=O)c4ccccc4)[C@@H](O)[C@]4(O)[C@@H](O)C(OC(=O)c5ccccc5)=C[C@@]14C3=O)C2(C)C,-2.72% [at 19.8 µM],
COc1cc(=O)n2c(c1C(=O)N(C)Cc1nonc1C)CCN(C(=O)C1C(C)(C)C1(C)C)CC2,2.47%,
C[C@H]1CC[C@@H]2[C@@H](C)[C@H]3C(CC4C5CC=C6CC(O[C@@H]7O[C@H](CO)C(O[C@@H]8O[C@@H](C)[C@H](O)[C@@H](O)[C@H]8O)[C@H](O)[C@H]7O[C@@H]7O[C@@H](C)[C@H](O)[C@@H](O)[C@H]7O)CC[C@]6(C)C5CC[C@@]43C)N2C1 (some centres undefined),-3.93%,
O=P1(N(CCCl)CCCl)NC(OO)CCO1 (centres undefined),-7.69%,
CC(=O)O[C@H]1C2[C@@H](OC(=O)Cc3ccccc3)[C@@H](C)C[C@]2(OC(C)=O)C(=O)/C(C)=C/[C@@H]2[C@H](CC[C@@]13CO3)C2(C)C (some centres undefined),-10.7%,

# Source: PubChem BioAssay AID1845224 (National Center for Advancing Translational Sciences (NCATS), 2023)
